Most compounds without a hit are left out; they make up all but 3.5% or so of the library.
FBW7 activator = FBW7 E3 ligase activators, primary screen, biochemical, AlphaScreen, human; AlphaScreen FBW7–phospho-cyclin E peptide binding, activator screen; normalized activity (activation), % at 26.1 µM; 650,000 tested, 0.13% active; in the data active = normalized activity above about 1.9%;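 note: purified mutant Fbw7 with reduced substrate affinity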
MITF inh = MITF inhibitors, primary screen, biochemical, AlphaScreen, human. AID 1259374, 2018. AlphaScreen MITF homodimerization, bead proximity signal. 650,000 tested, 0.91% active. Microphthalmia-associated transcription factor (Homo sapiens), O75030. inhibition, % at 2.6 µM; in the data active = inhibition above about 50%
TEAD-YAP inh = TEAD-YAP interaction inhibition, primary screen, TEAD-YAP interaction inhibitor project, luminescence, HEK-TIYL cells | TEAD-Gal4/YAP UAS-luciferase luminescence | inhibition, % at 9.12 µM | 640,000 tested, 1.4% active | AID 1259422, 2018; in the data active = inhibition above about 32%
GPR151 activ = activators of human GPR151, primary screen, cell-based, PathHunter beta-arrestin, luminescence; PathHunter beta-arrestin GPR151 cells; AID 1508602, 2020; 650,000 tested, 1% active; G-protein coupled receptor 151 (Homo sapiens), Q8TDV0; activation, % at 11.2 µM; in the data active = activation above about 4.9%
A number is an active result; 0 = inactive.

SMILES	FBW7 activator	MITF inh	TEAD-YAP inh	GPR151 activ
C=CCn1c(COc2ccccc2C)n[nH]c1=S	0	0	0	0
CCOc1ccc(NC(=O)c2cccc(OC)c2)c([N+](=O)[O-])c1	0	0	32.5	0
O=[N+]([O-])c1ccc(Cc2nnc(-c3ccccc3Br)o2)cc1	0	0	32	0
COCCNc1c(-c2ccc(O)cc2O)nc2cnccn12	0	0	0	0
O=C(NCCCO)/C(=C\c1ccccc1)NC(=O)c1ccccc1Br	0	0	0	0
OCCNCCCCOc1ccc(Br)cc1	0	0	0	0
COC(=O)C(C)N1C(=O)S/C(=C/c2cc(C)n(-c3ccccn3)c2C)C1=O (stereo not drawn)	0	0	43	0
C=CCNC(=O)/C(C#N)=C/c1c(Oc2ccccc2C)nc2ccccn2c1=O	0	0	32	0
Cc1cc(C)cc(OCC(=O)Nc2ccc(F)c([N+](=O)[O-])c2)c1	0	0	36.9	0
Cc1ccc(Nc2nc(N3CCOCC3)c3ccccc3n2)cc1	0	0	0	0
Cc1nc(N)n(N)c(=O)c1CCCN1C(=O)c2ccccc2C1=O	0	0	0	0
c1cncc(CNc2ccnc(Nc3ccc(N4CCOCC4)cc3)n2)c1	0	0	0	0
O=C(c1ccc2c(=O)n(Cc3ccc(Cl)cc3)c(=S)[nH]c2c1)N1CCN(Cc2ccc3c(c2)OCO3)CC1	0	0	0	0
Cc1cc(NC(=O)CSc2nc3ccccc3c(=O)n2CCCC(=O)N2CCCC2)n[nH]1	0	0	54	0
CN(Cc1nc2ccccc2o1)C(=O)c1cc(COc2c(F)cccc2F)on1	0	0	0	0
O=C(Nc1ccc(-c2nc3ccccc3s2)cc1)C(F)(F)F	0	0	67	0
CCN1CCN(CCCNC(=O)c2cc3c(-c4cccc(OC)c4)nn(C)c3s2)CC1	0	0	0	0
CCCCNC(=O)CCc1nnc(C2CCCCC2)o1	0	0	0	0
O=C(Nc1ccccc1C(F)(F)F)c1ccc(NC(=O)c2ccco2)cc1	0	0	0	0
O=C(CSc1nnc2ccc(-c3cccnc3)nn12)N1CCCC1	0	0	0	0
C[C@H](NC(N)=O)C(=O)N1CCc2ccccc21	0	0	0	0
Cc1cc(NCc2cccc(C(F)(F)F)c2)nc(Oc2ccccc2)n1	0	0	66.5	0
COc1cc(/C=C2\C(=O)N(C)C(=O)N(c3ccccc3)C2=O)cc(OC)c1O	0	0	0	0
CC(C)n1nc(C(=O)NN)c2ccccc2c1=O	0	0	51.4	0
COc1cc(/C=C2\SC(N3CCCC(C)C3)=NC2=O)ccc1O (stereo not drawn)	0	0	56.5	0
SMILES	FBW7 activator	MITF inh	TEAD-YAP inh	GPR151 activ
CCCCCOc1ccccc1/C=C1/C(=O)ON=C1c1ccccc1	0	62	0	0
CCOc1ccc(-c2nnn(CC(C)=O)n2)cc1OCC	0	0	0	0
O=C(c1cc2ccccc2o1)c1coc2ccc(O)cc12	0	0	65	0
CN1CCC(=NNC(=O)C2COc3ccccc3O2)CC1 (stereo not drawn)	0	0	38	0
COc1cccc(Nc2cc(N3CCN(Cc4ccc5c(c4)OCO5)CC3)c3noc4c3c2C(=O)c2ccccc2-4)c1	0	0	0	0
c1cnc(Nc2nc(Nc3ccc(N4CCOCC4)cc3)c3ncn(-c4ccsc4)c3n2)cn1	0	0	46	0
CC1CCCN(C2=NC(=O)/C(=C\c3ccc(N(C)C)cc3)S2)C1 (stereo not drawn)	0	0	59	0
CCc1ccc(/C=C/c2c([N+](=O)[O-])c(=O)n(C)c(=O)n2C)cc1	0	0	44.3	0
Cc1ccc(C(=O)NCC(=O)NCC(=O)OCc2ccc(Br)cc2)cc1	0	0	0	0
CC(C)(C)c1ccc(-c2nc(-c3ccccn3)no2)cc1	0	0	96	0
Nc1ccc(S(=O)(=O)O)c2cccc(O)c12	0	71	0	0
Cc1cc(/C=C2\Sc3ccccc3N2C)cc(C)[n+]1N(C)C	0	0	78	0
Cc1cccc(NC(=O)c2cc3ccccn3n2)c1C	0	0	0	0
COc1ccc(CN(C)Cc2nc(CCc3ccccc3)no2)c2cccnc12	0	0	35	0
COc1cc(/C=C2/C(=N)N3OC(C)=CC3=NC2=O)ccc1OCCOc1cccc(C)c1	0	0	0	0

High-throughput results: PubChem, The Scripps Research Institute Molecular Screening Center
